Data from the supplement of paper PMC12632987.
The full ranking holds about 2,300 sequences; the median of “median log2 fold change of GCK-ALFA target abundance (FLAG IP / Myc IP barcode read proportion)” is about 0.095, and the lowest 2% start at about -0.47. This is one part of a sample in which the lowest values are shown more often than they occur.

B1: LC3A_147_483 (protein)
chain: MRIDIDALIKGEETVEEFIERLEEKKEELEEEGVEVELEIEVEEVEEGVYYLKVTVTIKAETKEKEKEAADKIIDTIEEFEEENKDKVLGVLISVEEIEE
B2: LC3A_28_1260 (protein)
chain: SELEKNIEAAIAEVKEAVAKGEEAVVTIKVPAGITEEEVEKVIETMEKIAELGKSLPSVTIIVDVEKGVKQEHIDKLVDKGEELEKKYPNLTVIFALEEE
B3: LC3A_45_1982 (protein)
chain: MWEATIDLLVPRELAEEAYAILKEAGAELVARHGDDLKVDWDALDASYEASRDEEEVYLRLNIYHPDKQVALDSAVEIVDRLEERLGRKVAAIISVKEVP
B4: LC3A_23_600 (protein)
chain: MVTVEADHVVKNDPELAEEKTKKLLEEIKKILEKNKDYIKDYKIEVEFYTDEDGNTVVRITVTVKVKDDPEKAQEIANELISAFDEILPDAVIAYDVEED
B5: LC3A_28_836 (protein)
chain: SFAEEEIKKAKKALEKAKETKEDVVVEVVIKSTMTPEEAQYIMDELEKEVSKLPKDVKVSIVFLAEEPVDPEVLQTIADGGDEIEEKYPNVTVIIALPEE
B6: LC3A_28_985 (protein)
chain: SAMEERLAAALAEAKAAAAAGEATVITIEVPSTATEEDIEKAVAALKEIGEILKGVKGSAIVVDLESGVPEEHIRKLADAGEEVEKANPDVSVIFALDED
B7: LC3A_141_362 (protein)
chain: AVKKKTYTYTATTYDEALKVAEEIGKEIKKFMEETGAEEVKVTVTITSYNEKTGEVTTETDTYTVTKENLDLFIEGLEIDLLSAFDKGADKIVVKVTIET
B8: LC3A_28_758 (protein)
chain: MDVAEIVAAAIAEAKAAAAAGEEAVIRIRVPAGATQEDIDKVIAGLEEIAEIRKDMKSTSIVIDIEAGVSQENIDKLIDAGEAIEKKYPNITVIFALDED
B9: LC3A_59_2012 (protein)
chain: REEVREWVEKIYEAYDDVEKFYELVKKAYEELKKKYSDEELLKLVKEEVERLIKEGKDPRKMKAIYESFKAVIEIKDEEKQKEEIRLIILESEIEEIDEE
B10: LC3A_3_1808 (protein)
chain: MEERLEEVIKLLKEAGHSEETIKAFLEAAEALKEKGYEEALETLLELARELVDLPSELLLEMFEDVLELVETSDDSEEEITERIREIASTYRHEAEIEEL
B11: LC3A_132_320 (protein)
chain: MEEKARRIREEILRLIEEAEENIDDLEKVEELVEEIRELARRAEEELTPEQVAEIFEEAAEKADEVSLKADEEGKEDVALLMDGLSVELAALSIRAEEKI
B12: LC3A_free_2_2172 (protein)
chain: MKYRVIIDALGKPEGIAKLVKTLVDLGIEVEVTTEDGTKMTATKETVEEVVKYLLSKKEEIYVELEAVTDKEKADKALDELEKVAEETGISYIVSIEELE
B13: LC3A_28_689 (protein)
chain: NYIEELKKKAEEILEEAAAKGEEAYIEIDFERPITPEEVEEIMDKLEEYIKKYKLKKVNIVINILSENQSQETIDTIMDKAEELEKRIPNVTVIIALPEN
B14: LC3A_3_1500 (protein)
chain: LEEAVERLLEALREAGVSEADIAEARELLEKAREYLTEESIEAITETVRRLAHLPPRLVAAAVLTLLETILEKKLNDEEVKEKAELLAETAESFAESDER
B15: LC3A_28_698 (protein)
chain: SRVDEDIERARKIAEEAIAKGEDALIELTIRPDTTAEDVDRILATIRELAEKMSKTGKLYVVVDVESGVDQANIDRIADELDKLMEEIPNLTAVIALDED
B16: LC3A_141_369 (protein)
chain: KTVTLKLELKNSSLDEVIEKMEELEEEVLKAYEELGGGKVKVTVTLTFKNSKTGETTVIKEEFEADKEELEMLLEGVLIEAASYRLTENADITVTVTLEA
B17: LC3A_28_725 (protein)
chain: NELEESIEKALKKAKELAEKGKSDVIEITIPGNATQEDIEKVIKALEEIAEIVKDLESVSIVIDVEGGVKQEHIDKLADKAEEIEKKYPNVTVIIALDED
B18: LC3A_free_0_2099 (protein)
chain: MTTVVEVLGIIDNENDKEAAEAIAEELKKLGKKLSEEKGWKVTVELKKVNGSYVITVTIEGKGMSIEEGLEIADEIADKIERLAKEHGVEVTIYTSVYEE
B19: LC3A_28_944 (protein)
chain: MTIEEEIEKALKEAKEAKAKKEPAVITITVKGDATEEEIEKVIETIKEIAELLKDIKGSAIIVDVEKGVKEEHINKLLDTLDEIEKKYPNISAIMALDED
B20: LC3A_28_943 (protein)
chain: MSIEEDIEAALKEAKEAKKKGEPAVITITVKGTATQEEVDAVIKTIKEIAELLKDIKGSAIIVDIEAGVAQEHVDALMDTLDEIEKKYPNINAIAALDED
B21: LC3A_3_1778 (protein)
chain: ADELIEELLEALREAGKSEETIEAAREVAERLRERGFDEALETFVREMRRLLDVPDDILLDMLEEVLELLETEDLSEEEVIERIEELARLARAEAEIEEL
B22: LC3A_132_256 (protein)
chain: SEELYERFLEEAKELIDKIVDALKAGKDPSPYIKELDELAEEAAEKLSLEELERLVEEAEEYAEERFAERLDPNDPEARRALDIVEMILDSALIEAELRA
B23: LC3A_132_258 (protein)
chain: SEEKKEEFLEKFKELIDKIVEALQAGQDPSPYLKELDELAEEAAEELSLEELEELVEEAEKYARERFAERLDPNDPEARRTLLIVEMILDSALIESELRA
B24: LC3A_28_714 (protein)
chain: SPLEESIKKALEEAKEAAKKGEEAVIEIKVEGEITEEETEKVQKAIEEIAEITKDLKSTTIIVDVDGKVPQEHINKILDKGEEVEKKYPNVTVIFALDEN
B25: LC3A_free_0_2103 (protein)
chain: SVTVVEVVAISKEKWSEEKAKKLKEAAEKLAKELEEKYGMETEVKLEEIDGRQVLTIKAKKEGMSIDEGLEIADYIADHLEEKAKELGVEVEIYESVYEE
B26: LC3A_3_1781 (protein)
chain: AEARIAELLAALEAAGASPETIAAVRAAAEALRARGYEEALATFVEEMRRLLGLPDEIRLAFAQEVLRLIEENDLSEEELTEEIRRLARLARLEAEIEEL
B27: LC3A_free_8_2489 (protein)
chain: KSQELANLASDLLDELEEEVEKKAKELGASELDILDLSLLIGSTIAEAYSLSDESPEKIIEAVREGLEELIERAKEISEELAKKVKELSEKILKELEEKA
B28: LC3A_3_1366 (protein)
chain: MEEKIEELLEYLKKEGKSEETLEAVRKTLEALIEKGYEEAAETFIELMKKLSHLPDELLLDFAKEVLEKVENEDLSEEELIEFIKEEAKIAENEAEIIEL
B29: LC3A_28_772 (protein)
chain: MDIKENAAKAIAEAKAAAAAGEEAVIEIKVPDGATEEDIEIVIKALEEIAEITKDMKSISVVIDVDGGVKQEHLDKLAKAAEEIEEKYPNVTVIIALDEN
B30: LC3A_free_39_2201 (protein)
chain: SEEEFEKYKEELLKLAEKEGEEALKEAKELLKEIEGNVNLAKTVLEEVKRAVEEGADVLELLKELLKLVKELKKEGKSEEEIIKEMKAKADVIINLIPID
B31: LC3A_28_1312 (protein)
chain: SKLKKQFEEAIKEVEAAAAAGEPVVVTIDITAEEAEKELEEILKLLEELAKVASKAPGATIIIDVDEDVKPENLKKIAEKAEELEKKYPNVTVIIAIEDK
B32: LC3A_127_171 (protein)
chain: ELEELLEEALEVAEELSELLEEEDYDFEEIEELTRELLELAKKILELDPRAEDALETAEEMLELLEEMKEADEAEQKELKEHLLMLTEGLIIELLGLQLK
B33: LC3A_free_39_2287 (protein)
chain: SEEELEEAVERLEELLEEIEGVSEEEKEIILEAARESLEMAKAILEALEELRRLGGDVAEAAREIAALIRELRAAGASLEERTAAVIEKARDLVNLIPID
B34: LC3A_132_291 (protein)
chain: QQEKAEELKKEIKEIVEEMKENIDDEEKVRKLLEELEKLMKRAEKELSPELLAEVFEELSELLEELSEEFDEAGKEDLALEADSLAIEAASLALRAKEKI
B35: LC3A_127_206 (protein)
chain: KEKELLKKAEKLAEKAEEAVDKIPKEGEKAREEAIKLLEELAKLLKQIPSLKEALEDTEQAIKLLKETAKLSPAEREETIEQISQIISGILIEIESELLK
B36: LC3A_free_46_2354 (protein)
chain: VEAKIEVDLLHEDEEVLKKAVEAIKEAAKKIAKKYGLKVEIKEKIEKLPDGSYFAEIEITLKGEDKETLEKAVNELINEIDEIAKKYDVAAIISYEIIEK

Molecular target: MAP1LC3A, Q9H492
Assay: median log2 fold change of GCK-ALFA target abundance (FLAG IP / Myc IP barcode read proportion) (log2 ratio); each designed protein is fused to an ALFA-tag nanobody in HEK293 cells to bring the named protein to FLAG-tagged glucokinase (GCK); Myc marks an untargeted standard; higher = target protein stabilised (more abundant)
Details: target protein: 3xFLAG-MCP-GCK-ALFA reporter; HEK293 landing pad (RPLP)
Summary of the method: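 Binders fused to an ALFA nanobody were recombined as a library into HEK293 landing-pad cells, which were induced with 2 μg mL^−1 doxycycline and then transfected to express a FLAG-tagged target and a Myc-tagged standard. After 48 h, circular RNA barcodes recovered by anti-FLAG and anti-Myc immunoprecipitation of lysates were reverse transcribed, amplified and sequenced. Each binder's target abundance is the median log2 ratio of FLAG to Myc barcode read proportions, from barcodes present at ≥10^−7 in both replicates, binders carrying ≥3 barcodes per replicate, a 10^−6 pseudocount and pooled replicates.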

| Binder | median log2 fold change |
| --- | --- |
| B1 | -0.904 |
| B2 | -0.13 |
| B3 | 0.0214 |
| B4 | -0.566 |
| B5 | 0.111 |
| B6 | -0.274 |
| B7 | -0.96 |
| B8 | 0.124 |
| B9 | 0.156 |
| B10 | 0.0777 |
| B11 | 0.104 |
| B12 | -8.53e-05 |
| B13 | -0.0908 |
| B14 | 0.0772 |
| B15 | -0.304 |
| B16 | -0.618 |
| B17 | 0.164 |
| B18 | -0.379 |

| Binder | median log2 fold change |
| --- | --- |
| B19 | -0.897 |
| B20 | -0.355 |
| B21 | -0.0575 |
| B22 | -0.217 |
| B23 | -0.582 |
| B24 | 0.219 |
| B25 | 0.15 |
| B26 | 0.24 |
| B27 | 0.0352 |
| B28 | 0.0931 |
| B29 | 0.202 |
| B30 | 0.451 |
| B31 | -0.0764 |
| B32 | -0.77 |
| B33 | 0.257 |
| B34 | -0.27 |
| B35 | 0.148 |
| B36 | -1.38e-07 |
